Source: PubChem BioAssay (National Center for Advancing Translational Sciences (NCATS))
Sampled rows, rich in hits. Any-hit rate of the full collection: about 2.3%.
S2 tox – viability counter-screen for ATXN expression inhibitors. AID 651635. Potency, µM (doses to about 56.7 µM), most hits filed as cytotoxic. S2 cells (HEK-293 line with an ATXN2-luciferase reporter) viability, CellTiter-Fluor protease fluorescence, 24 h. actives 0.49% (n = 400,000); further: nearly all actives have a fitted effect of over 40% in size
TGFb SMAD3 inh – TGF-b pathway inhibition; HepG2 CAGA-GFP TGF-b/SMAD3 reporter, GFP fluorescence, 18 h; TGF-beta stimulated, 500 pg/mL final; Potency, µM (doses to about 46.1 µM), for the others: at the highest dose activity, negative = inhibition, usual class: inhibitors; actives 1.2% (n = 410,000); further: on the % scale 0 is the no-effect control and ±100 the full control effect; nearly all actives have a fitted effect of over 65% in size
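Using HEPG2 CAGA-GFP reporter cells at 1000 cells/well, we pinned test compounds, stimulated with recombinant TGF-beta (500 pg/mL final) and measured total well GFP after 18 h.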
ATXN2 expr inh – inhibitors of ATXN2 expression; actives 0.72% (n = 360,000); AID 1745845; HEK-293 ATXN2-luciferase reporter, luminescence, 24 h; Potency, µM (titrated, usually from 57 µM), for inactives: at the highest dose activity change, negative = inhibition, hits mostly inhibitors; further: on the % scale 0 is the no-effect control and ±100 the full control effect; nearly all actives have a fitted effect of over 55% in size
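qHTS (up to 57 uM final) was run with 24 h compound exposure of reporter cells at 37 °C. Each well was multiplexed: SteadyGlo luminescence measured ATXN2-luciferase expression after a fluorogenic Gly-Phe-AFC viability readout (25 uM final).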
HepG2 viability – kills HepG2 cells in TGF-b inhibitor counter-screen | Potency, µM (titrated, usually from 46.1 µM), for inactives: at the top dose activity change, negative = cytotoxicity, usual class: cytotoxic | HepG2 CAGA-GFP viability, ATP luminescence, 18 h | actives 0.76% (n = 410,000)
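CellTiter-Glo luminescence gave cytotoxicity after 18 hours at 37 degrees C. The cells were HepG2 CAGA-GFP in 1% FBS DMEM, stimulated with 500 pg/mL TGF-beta after compound addition. %Activity was normalised to no-cell wells (complete cell-killing) and DMSO (no toxicity), and curves were fitted and classified.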
* = called active by the depositor; i = inactive; ? = inconclusive; nt = no result given; [ ] = dose if it differs, or a comment. The call rests on the fitted dose curve; in most records, active means well fitted curve in the direction sought with a large enough effect; inconclusive means small, poorly fitted or top-dose-only effect, or another doubt; inactive means no such curve, though single readings can be large; an effect the other way counts as inactive or inconclusive. Potency means the concentration at half of the fitted maximal effect.

SMILES	S2 tox	TGFb SMAD3 inh	ATXN2 expr inh	HepG2 viability
COc1ccc(-c2cn3cc(C)ccc3n2)cc1OC	?	-18.8%	-10.9%	-39.9%
Cc1cc([C@@H](C)Nc2ccccc2C(=O)O)c2nc(N3CCOCC3)cc(=O)n2c1	nt	nt	-3.9%[116 µM]	nt
CCn1nc(C)cc1C(=O)NCC1Cc2cc(C)cc(-c3ccccc3C(=O)OC)c2O1 (centres undefined)	i	nt	nt	nt
O=S(=O)(Nc1cccc(Cl)c1)c1ccc2[nH]c3c(c2c1)CCCCCC3	nt	11.2µM*	?	20µM*
CCCOc1ccc(C(=O)C(CN2CCOCC2)c2ccccc2)cc1 (centres undefined)	?	15.8µM*	20µM*	-91.5%
Cc1ccc(NC(=O)c2cc(S(=O)(=O)NCCC3=CCCCC3)ccc2F)cc1F	?	?	?	-81.6%
COCc1nnc(NC(=O)C2CC(=O)N(c3ccc(C)c(Cl)c3)C2)s1 (centres undefined)	i	-1.4%	-6.6%	-0.6%
COc1cc(OC)cc(-c2cc3nc(C)c(CCC(=O)NCc4ccccc4)c(C)n3n2)c1	?	-25.9%	8.91µM*	7.6%
COc1cccc(/C=C/c2nc3ccccc3nc2/C=C/c2cccc(OC)c2OC)c1OC	nt	25.0%	nt	-18.5%
COc1ccc(/C=C/C(=O)NC(=S)NCCc2ccc(OC)c(OC)c2)cc1	?	5.62µM*	?	6.31µM*
C#CCOCCOCCOCCNc1nc(N2CCN(C(=O)CCCCCCCCCCNC(=O)[C@H](CCCCN)n3cc(CCCC(=O)O)nn3)CC2)nc(N2CCN(C(=O)CCCCCCCCCCNC(=O)[C@H](CCCCN)n3cc(CCCC(=O)O)nn3)CC2)n1	i	-11.0%	-30.3%	-2.3%
Cc1ccc(NC(=O)c2cc(S(=O)(=O)NC3CCCCCC3)ccc2F)cc1F	?	?	-28.1%	12.6µM*
COc1ccc2c(c1)[nH]c1c(N3CCN(Cc4ccc5c(c4)OCO5)CC3)ncnc12	10µM*	20µM*	14.1µM*	-52.8%
O=C(N/N=C/c1cc(Cl)ccc1O)C(=O)Nc1ccccc1OC(F)(F)C(F)F	i	?	12.6µM*	-8.6%
Cc1cc2c(c(-c3cnccn3)c1)OC(CNC(=O)c1c(F)cccc1Cl)C2 (centres undefined)	i	nt	nt	nt
COc1cccc2sc3ccc(C#CC4(N)CCCCC4)cc3c(=O)c12	?	?	-30.7%	-97.9%
COc1cc2sc(-c3ccccc3OC)c(-c3ccc(OCCN4CCCCC4)cc3)c2cc1OC	25.1µM*	?	?	15.8µM*
CCOC(=O)c1cnc2ccc(Br)cc2c1NCCO	i	0.1%	-15.9%	-42.4%
O=C(Cn1sc2ccccc2c1=O)NC12CC3CC(CC(C3)C1)C2	?	?	-32.6%	5.62µM*
CCCC(C(=O)NCCC(C)C)N(Cc1ccc(OC)cc1)C(=O)c1snc(C(N)=O)c1N (centres undefined)	23.8µM*	0.0%	15.2%	-18.4%
CCN(CC)S(=O)(=O)c1ccc2c(c1)N(CC(=O)NCCCN1CCN(c3ccccc3F)CC1)C(=O)CO2	nt	?	nt	-1.5%
Cc1cc(C)nc(NC(=O)/C=C/c2ccccc2Cl)n1	i	-6.0%	53.3%	1.4%
Cc1ccc(/C=C2/Sc3ccc(C(=O)NCCN4CCOCC4)cc3NC2=O)cc1	i	25.6%	nt	39.1%
O=C(Cc1ccc(OCCc2ccccc2)cc1)NO	nt	-10.0%	nt	-37.4%
CCCCCCCOC(=O)C[N+](C)(C)CCOC1CC2CCC1(C)C2(C)C (centres undefined)	?	?	35.5µM*	17.8µM*
SMILES	S2 tox	TGFb SMAD3 inh	ATXN2 expr inh	HepG2 viability
C=CCOC(=O)C1=C(C)OC(N)=C(C#N)C1c1ccccc1F (centres undefined)	i	-20.9%	-1.2%	-16.8%
O=Cc1ccc(/C=C2/C=Cc3ccccc32)cc1	nt	4.3%	nt	13.8%
CN(C)C(=S)N=c1ssc(=S)n1Cc1cccnc1	i	3.16µM*	-30.4%	-44.5%
CO[C@H]1[C@H](NC(=O)c2ccco2)c2ccccc2C12CCN(Cc1cccn1-c1ccccn1)CC2	i	nt	nt	nt
Cn1ncc2c(Nc3ccc(Br)cc3)nc(Nc3ccc(Br)cc3)nc21	i	11.2µM*	-31.8%	-189.8%
S=c1nc[nH]c2n[nH]nc12	nt	4.7%	nt	-29.8%
Cc1c(OC(C)C(=O)NCC(O)c2ccccc2)ccc2c3c(c(=O)oc12)CCCC3 (centres undefined)	i	-10.0%	-21.9%	0.112µM*
Cn1nnnc1Sc1ncnc2scc(-c3ccc4c(c3)OCO4)c12	?	?	?	2.6%
C[C@@H]1CCCCCCCCC(=O)OCCN[C@H](C)CCCCCCCCC(=O)OCCN[C@H](C)CCCCCCCCC(=O)OCCN1	20µM*	15.8µM*	?	-63.8%
O=C(Cn1cc(SCc2ccc(C(F)(F)F)cc2)c2ccccc21)N1CCCC1	nt	?	nt	10µM*
CC(C)CC(N)c1csc(Nc2ccc(C(F)(F)F)cn2)n1 (centres undefined)	?	?	?	17.8µM*
Cc1ncc2c(c1CNC(=O)c1ccc3c(c1)OCO3)CCN(C(=O)c1ccc3ccccc3c1)C2	i	nt	nt	nt
C/C=C(\C)C(=O)OC(C)(C)[C@@H]1Cc2cc3ccc(=O)oc3cc2O1	i	6.31µM*	-23.3%	-32.1%
CCC(=O)N1CCc2cc(S(=O)(=O)CCC(=O)Nc3ccc(OC(F)(F)F)cc3)ccc21	i	11.2µM*	-22.5%	-17.7%
O=C(Nc1ccc(Cl)cc1)c1cc(S(=O)(=O)NC2CCCCCC2)ccc1F	nt	8.91µM*	nt	-88.0%
CCCCNC(=S)Nc1ccc([N+](=O)[O-])cc1	i	11.2µM*	-19.9%	-47.8%
COc1ccc(S(=O)(=O)NCCc2sc(-c3ccccc3)nc2C)cc1OC	i	-2.9%	-13.4%	-29.6%
O=C([C@@H]1C[C@@H](Sc2nc3ccccc3[nH]2)CN1Cc1c(F)cccc1F)N1CCOCC1	i	nt	nt	nt
NCCCC(N)CC(=O)NCC1NC(=O)C(CO)NC(=O)C(N)CNC(=O)C(C2CCN=C(N)N2)NC(=O)C(=CNC(N)=O)NC1=O (centres undefined)	i[0.575 µM]	nt	12.0%[0.709 µM]	nt
CC(=O)/C=N/Nc1ccccc1	i	22.4µM*	-8.6%	-93.3%
COc1ccccc1-c1cc(C(F)(F)F)nc(S(=O)(=O)CCCC(=O)NCc2ccc(F)cc2)n1	nt	?	?	14.1µM*
OC1(c2cccnc2)CCN(Cc2ccc3c(c2)CN(Cc2ccc4nsnc4c2)CCO3)CC1	i	nt	nt	nt
CC(C)(S)C(=O)N[C@@H](CS)C(=O)O	i	nt	nt	nt
CCOC(=O)N/N=C/c1cn(Cc2ccc(F)cc2)c2ccccc12	i	2.24µM*	nt	-52.7%
CCC1CN(CCNC(=O)c2cscn2)Cc2cc(OC)ccc2O1 (centres undefined)	i	nt	nt	nt
CC(C)OCCCn1c(SCC(=O)Nc2ccccc2C(F)(F)F)nc2nccnc2c1=O	i	13.3%	6.2%	2.51µM*
CCc1cccc2c(C(O)(c3c[nH]c4c(CC)cccc34)c3c[nH]c4c(CC)cccc34)c[nH]c12	nt	?	nt	-14.1%
Brc1ccc2c(c1)-c1ccccc1C1=NCCN12	?	15.8µM*	nt	-1.6%
